Measurements reported in PubChem BioAssay AID1024 (Sanford-Burnham Center for Chemical Genomics, 2008).
Hit rate of the full screen: of about 96,000 compounds, about 1,400 (1.5%) were called active.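 The calls were made as follows: active = activation factor of 2 or more for CYP2C9 at a 5 µM dose; inactive = the rest.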 For the sample, actives were picked, then their nearest neighbours and some compounds at random.

molecular target: Cytochrome P450 2C9 (Homo sapiens) (UniProt P11712); experiment: enhancers of cytochrome P450 2C9 turnover – biochemical, luminescence, primary screen (AID 1024); conditions: recombinant CYP2C9, luciferin-H conversion, at 5 µM, hits give high values, factor 1 = untreated enzyme, 0 = blocked;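 also: 0 = sulfaphenazole-blocked wells and 1 = vehicle-only wells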
Sequence (P11712 whole entry, looked up): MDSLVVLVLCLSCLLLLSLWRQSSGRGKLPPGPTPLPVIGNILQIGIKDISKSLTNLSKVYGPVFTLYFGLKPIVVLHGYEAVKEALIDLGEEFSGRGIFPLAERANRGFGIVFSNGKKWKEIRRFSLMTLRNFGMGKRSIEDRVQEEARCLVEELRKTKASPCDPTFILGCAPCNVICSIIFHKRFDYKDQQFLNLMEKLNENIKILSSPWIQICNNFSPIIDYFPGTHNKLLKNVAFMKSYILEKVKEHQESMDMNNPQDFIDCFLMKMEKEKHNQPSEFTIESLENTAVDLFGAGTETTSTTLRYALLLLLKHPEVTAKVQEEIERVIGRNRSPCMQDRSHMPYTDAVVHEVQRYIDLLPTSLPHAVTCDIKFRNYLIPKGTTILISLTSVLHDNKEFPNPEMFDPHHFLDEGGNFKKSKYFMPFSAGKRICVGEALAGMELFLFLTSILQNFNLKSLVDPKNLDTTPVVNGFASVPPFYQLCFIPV

| SMILES | activation factor |
| --- | --- |
| Cc1c(Nc2cc(N3CCCC(C)C3)c3nonc3c2[N+](=O)[O-])c(=O)n(-c2ccccc2)n1C (centres undefined) | 0.6 (inactive) |
| O=C1c2ccccc2C(=O)N1Cc1cc(-c2ccccc2Cl)no1 | 2.3 (active) |
| O=C(CN1CCOCC1)Nc1ccccc1 | 0.9 (inactive) |
| Cc1ccc(CNC(=O)C2CC(c3ccccc3[N+](=O)[O-])=NO2)o1 (centres undefined) | 1.2 (inactive) |
| COc1ccccc1-c1nnc(SCC(=O)N2CC(C)CC(C)C2)o1 (centres undefined) | 3.9 (active) |
| O=C(CCc1ccc(S(=O)(=O)N2CCOCC2)cc1)Nc1ccc2ccccc2c1 | 0.4 (inactive) |
| CCC(C)NC(=O)c1cc(Cl)ccc1OC (centres undefined) | 2.7 (active) |
| CCCOc1ccccc1C(=O)NCCCC(=O)O | 1.1 (inactive) |
| Cc1cc2cc3c(cc2nc1SCC(=O)Nc1c(C)cccc1C)CCC3 | 0.4 (inactive) |
| CC(=O)N/C(=C/c1ccc(Cl)cc1)C(=O)NCCc1c[nH]c2ccccc12 | 2.7 (active) |
| Cc1cccc(NC(=O)C2CCCN2S(=O)(=O)c2ccc(F)cc2)c1C (centres undefined) | 2.5 (active) |
| Cc1ccc(S(=O)(=O)N(C)CC(=O)N2CCc3ccccc32)cc1 | 2.3 (active) |
| Cc1c(CCO)c(=O)[nH]n1C(=O)c1c(F)cccc1F | 1 (inactive) |
| CC(NC(=O)c1cc(-c2ccccc2)on1)c1ccccc1 (centres undefined) | 1.2 (inactive) |
| Cn1nc([N+](=O)[O-])nc1Sc1ccc(C(C)(C)C)cc1 | 0.9 (inactive) |
| CCOc1ccccc1C(=O)NCCCn1ccnc1 | 0.3 (inactive) |
| O=C(N/N=C/c1ccsc1)c1cc(O)cc(O)c1 | 0.9 (inactive) |
| COC(=O)C(C)N(C#N)c1nc(C)nc(C)n1 (centres undefined) | 2.4 (active) |
| Cc1ccc(S(=O)(=O)N2CCCC2C(=O)NCc2ccco2)cc1 (centres undefined) | 1.5 (inactive) |
| COc1cc(OC)c(C(=O)Nc2ccc(N(C)C)cc2)cc1OC | 0.7 (inactive) |
| O=c1c2ccccc2nc2n1C(CSCc1ccccc1)CS2 (centres undefined) | 0.9 (inactive) |
| COc1ccccc1N1CCN(C(=O)CSc2nnc(-c3ccoc3C)o2)CC1 | 0.7 (inactive) |

| SMILES | activation factor |
| --- | --- |
| O=C(NC1CCCCC1)C1c2ccccc2C(=O)N1Cc1ccco1 (centres undefined) | 0.9 (inactive) |
| Cc1ccc(S(=O)(=O)NCC(=O)OCC(=O)N2CCc3ccccc32)cc1 | 1.3 (inactive) |
| COc1ccc(-c2csc3nc(-c4ccccc4F)oc(=O)c23)cc1OC | 1 (inactive) |
| CCN(CC)Cc1csc2ccc(Br)cc12 | 1.1 (inactive) |
| COc1ccc(-c2noc(-c3cccc(OC)c3OC)n2)cc1OC | 2 (active) |
| COc1ccc(S(=O)(=O)N2CCCCC2)cc1Br | 2.1 (active) |
| Cc1cc(C)nc(NC(=O)Nc2ccccc2C(F)(F)F)n1 | 2.9 (active) |
| Cc1cc(NC(=O)Cn2nc(C(F)(F)F)c3c2CCCC3)no1 | 0.9 (inactive) |
| CCOC(=O)N1CCN(CC(=O)n2c(C)c(C)c3ccccc32)CC1 | 2.3 (active) |
| Cc1ccc(N2CCN(/N=C/c3cccs3)CC2)cc1 | 1.1 (inactive) |
| CC(C)(C)NS(=O)(=O)CC12CCC(CC1=O)C2(C)C (centres undefined) | 0.8 (inactive) |
| CCOc1cc(C)c(Cl)cc1S(=O)(=O)n1nnc2ccccc21 | 0.6 (inactive) |
| CCOc1ccccc1NC(=O)CCN1CCN(S(=O)(=O)c2ccc(OC)cc2)CC1 | 0.6 (inactive) |
| CSc1ccccc1NC(=O)c1cc(C2CC2)on1 | 2.4 (active) |
| COc1ccc(Cl)cc1C(=O)NCC#N | 1.8 (inactive) |
| COc1cccc(C(=O)Nc2ccc(N3CCCC3)cc2)c1 | 0.9 (inactive) |
| Cc1cc(C)c2c(-n3cccc3)c(C(=O)NNS(=O)(=O)c3ccc(F)cc3)sc2n1 | 0 (inactive) |
| O=C(CCS(=O)(=O)c1cccc2nsnc12)N1CCN(c2ccccc2F)CC1 | 2.4 (active) |
| COc1ccc(OC)c(/C=N/NC(=O)CSc2nnc(C)n2-c2ccccc2)c1 | 0.8 (inactive) |
| O=C(CNS(=O)(=O)c1cccc(C(F)(F)F)c1)Nc1ccccc1F | 1.2 (inactive) |
| COc1ccccc1C(=O)Oc1ccc(N2C(=O)CCC2=O)cc1 | 2.1 (active) |
| O=C(NC1CCCCC1)C1CC(=O)N(CCc2ccccc2)C1 (centres undefined) | 1 (inactive) |

| SMILES | activation factor |
| --- | --- |
| O=C(NCCCN1CCN(C2CCCCC2)CC1)Nc1ccccc1C(F)(F)F | 1 (inactive) |
| Cn1c(=O)c2c(nc(N3CCCCCC3)n2CC(=O)c2ccc(Br)cc2)n(C)c1=O | 0.8 (inactive) |
| Cc1cc(SCC(=O)c2ccccc2)nc(SCC(=O)c2ccccc2)n1 | 0.3 (inactive) |
| Cc1c(Nc2nc3ccccc3nc2NS(=O)(=O)c2cccs2)c(=O)n(-c2ccccc2)n1C | 0.5 (inactive) |
| O=C(NCc1ccco1)C1CCCN(S(=O)(=O)c2ccccc2)C1 (centres undefined) | 0.7 (inactive) |
| CCCn1c(C(Cc2ccccc2)NC(=O)COC)nc2ccccc21 (centres undefined) | 0.3 (inactive) |
| CCOC(=O)N1CCN(C(=O)c2n[nH]c(=O)c3ccccc23)CC1 | 1 (inactive) |
| COC(=O)c1sccc1NC(=O)c1csc2c1CCCC2 | 0.9 (inactive) |
| COc1ccc(S(=O)(=O)Nc2ccc(F)cc2)c(C)c1C | 0.3 (inactive) |
| COc1cccc(NC(=O)c2ccccc2SC)c1 | 1 (inactive) |
| Cc1nc2ccc(NC(=O)C(F)(F)F)cc2o1 | 1 (inactive) |
| COc1ccc(S(=O)(=O)Nc2ccc(S(=O)(=O)N3CCCCC3)cc2)cc1OC | 0.1 (inactive) |
| Cc1nn(-c2ccccc2)c(Cl)c1C(=O)Nc1ccccc1 | 1.5 (inactive) |
| COc1cc(-c2nc(-c3ccncc3)no2)cc(OC)c1OC | 0.2 (inactive) |
| O=C(c1cc(-c2ccc(O)cc2)on1)N1CCCc2ccccc21 | 0.4 (inactive) |
| Cc1csc(=NC(=O)c2ccccc2)n1CCO | 0.7 (inactive) |
| COc1cc(C(=S)N2CCOCC2)cc(OC)c1OC(=O)c1cc([N+](=O)[O-])c(C)c([N+](=O)[O-])c1 | 0.9 (inactive) |
| CC(=O)Cc1nsc(NC(=O)c2csc3c2CCCC3)n1 | 0.7 (inactive) |
| COc1ccc(/C=C(\NC(=O)c2ccc(OC)c(OC)c2)C(=O)NCCc2c[nH]c3ccccc23)cc1 | 0.6 (inactive) |
| CCC(C)NC(=O)c1c(N)n(/N=C/c2cccs2)c2nc3ccccc3nc12 (centres undefined) | 0.8 (inactive) |
